# Compound activity deposited in PubChem BioAssay by The Scripps Research Institute Molecular Screening Center.
# MOR-DOR ag: agonists of OPRM1-OPRD1 heterodimerization, primary screen, cell-based, luminescence; activation, % at 9.3 µM; 340,000 compounds, 0.3% hits; cells; Mu-type opioid receptor (Homo sapiens) + Delta-type opioid receptor (Homo sapiens), …;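 note: 0% = vehicle-treated cells and 100% = reference agonist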
# HTR5A ag ctr: HTR5A agonists in luminescence cell assay, primary screen, counter-screen for OPRM1-OPRD1 heterodimer agonist project, full-deck HTS | 5-hydroxytryptamine receptor 5A (Homo sapiens), P47898 | cell-based | activation, % at 9.3 µM | 340,000 compounds, 0.61% hits | AID 504692, 2011; in the data active = activation mostly above about 9.5%, no sharp cut-off; inactive = mostly below about 7.6%;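 note: 0% = cells with vehicle only and 100% = reference agonist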
# MOR-DOR inv ag: inverse agonists of MOR-DOR heterodimerization, primary screen, cell-based, luminescence | cell-based MOR-DOR heterodimer luminescence, inverse agonism | inhibition, % at 9.3 µM | 340,000 compounds, 0.21% hits; in the data active = inhibition above about 22%, passing the limit was not always enough;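 note: 0% = cells with DMSO and 100% = wells without cells with DMSO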
# HTR5A inv ctr: HTR5A inverse agonists in luminescence cell assay, primary screen, counter-screen for OPRM1-OPRD1 heterodimer inverse agonist project, full-deck HTS | HTR5A cell line, inverse agonism | 340,000 compounds, 0.083% hits | inhibition, % at 9.3 µM | AID 504634, 2011 | 5-hydroxytryptamine receptor 5A (Homo sapiens), P47898; in the data active = inhibition mostly above about 23%, no sharp cut-off; inactive = mostly below about 18%;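 note: 0% = cells with DMSO and 100% = no-cell wells with DMSO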
# OPRM1-D1 ag cf: agonists of MOR-DOR heterodimerization, confirmation, cell-based, luminescence | shares compounds with MOR-DOR ag | cells, luminescence complementation | activation, % at 9.3 µM | 830 compounds, 45% hits;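 note: 0% = vehicle-treated cells and 100% = reference agonist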
# HTR5A ag ctr2: HTR5A agonists in cells, counter-screen for OPRM1-OPRD1 heterodimer agonist project, cell-based, luminescence; shares compounds with MOR-DOR ag; activation, % at 9.3 µM; HTR5A agonist counterscreen; 830 compounds, 8% hits; in the data active = activation above about 17%;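 note: 0% = vehicle-treated cells and 100% = reference agonist response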
# * = called active by the depositor; i = inactive; · = no result given; ! = a repeat was not active. Compounds with a hit are over-represented: about 1.1% of the library has one in this group of screens. Cut-off read from the data, not from the text of the source, unless noted: active = activation above about 18%; inactive = the rest.
SMILES,MOR-DOR ag,HTR5A ag ctr,MOR-DOR inv ag,HTR5A inv ctr,OPRM1-D1 ag cf,HTR5A ag ctr2
CCCCCN(C(=O)CCC(=O)OCc1cc(C)ccc1C)c1c(N)n(CCCC)c(=O)[nH]c1=O,-2,-5,13,-13,·,·
CCN1C(c2ccccc2)=C(c2ccccc2)S/C1=C/C=C1\SC(=S)N(C)C1=O,48*,11,-299,-31,441*,29*
CNC(=O)c1c(NC(=O)CCS(=O)(=O)c2ccc(C)cc2)sc2c1CCN(C(=O)OC)C2,-1,-4,8,11,·,·
CC(=O)N1CCC(C(=O)OCc2ccccc2F)(c2ccccc2)CC1,-2,-6,11,-14,·,·
Cc1c(NS(=O)(=O)c2cccc(C(=O)NC(C)c3ccccc3)c2)c(=O)n(-c2ccccc2)n1C (stereo unspecified),-2,-3,9,3,·,·
O=C(NCCc1ccccc1)C(c1cccs1)N(C(=O)CCl)c1ccc(Cl)cc1 (stereo unspecified),87*,32*,i,-85,14,4
CCCc1nn2c(=O)cc(CSCC(=O)Nc3nnc(C(C)C)s3)nc2s1,-2,3,12,-19,·,·
O=C(NCC1(c2ccccc2)CCCC1)c1ccccc1,-1,2,4,21,·,·
COc1cccc(-c2csc(N3CCN(C(=S)Nc4ccc(Cl)cc4)CC3)n2)c1,2,12,-13,-32,·,·
CC(C)CC(/C(O)=C(\C#N)c1nc2ccccc2[nH]1)N1C(=O)c2ccccc2C1=O (stereo unspecified),31*,2,-141,-12,30*,4
CC(C)CC(=O)Nc1nnc(S(=O)(=O)Nc2ccccc2)s1,-3,1,12,-5,·,·
CCN(c1nc(N)c(C(=O)N=C(N)N)nc1Cl)C(C)C,51*,2,-282,-11,95*,-3
CCOC(=O)C1(CC2CCCCO2)CCN(Cc2cc(F)ccc2-n2cccn2)CC1 (stereo unspecified),61*,-4,-298,0,66*,2
CCCCc1ccc(CC(=O)Nc2cc(S(=O)(=O)N3CCOCC3)ccc2O)cc1,-1,-1,4,4,·,·
Cc1c2ccccc2c(C)c2c1ccc1ccccc12,19*,7,-100,-24,-2,-2
Cc1c2cnn(CC(=O)Nc3c(F)c(F)cc(F)c3F)c(=O)c2c(C)n1Cc1ccccc1F,35*,5,-178,-14,34*,31*
Cc1cc(C)cc(NC(=O)Cn2nnc(C(=O)NCc3ccccc3Cl)c2N)c1,25*,10,-136,-8,12,-2
CC1CCCCN1CCCNC(=O)c1ccc(NC(=O)C2=CSCCO2)cc1 (stereo unspecified),-2,-1,9,3,·,·
COc1ccc(/C=N\NC(=O)COc2ccc(C(C)(C)C)cc2)cc1Cn1nc(C)cc1C,45*,4,-190,-11,1,3
CSc1ccc(/C=C(\C(=O)O)c2ccc(S(=O)(=O)N3CCCC3)s2)cc1,0,0,-1,-1,·,·
O=C1C=C(O)c2cccc3cccc1c23,-3,-1,13,4,·,·
CCOC(=O)C1CCCN(C(=O)c2cc(S(=O)(=O)N(C)C)ccc2N2CCCC2)C1 (stereo unspecified),0,1,3,-1,·,·
COC(=O)c1ccc(C(=O)OC)c(NC(=O)COC(=O)CCOc2ccc(C)cc2)c1,0,-3,1,8,·,·
COC(=O)C1=C(C)NC(C)=C(C(=O)OC)C1C(=O)OCC(=O)c1ccc(Br)cc1,0,-3,-2,7,·,·
COC(=O)NCC(c1ccc2c(c1)OCO2)N1CCN(c2ccccc2)CC1 (stereo unspecified),217*,0,i,-4,193*,1
SMILES,MOR-DOR ag,HTR5A ag ctr,MOR-DOR inv ag,HTR5A inv ctr,OPRM1-D1 ag cf,HTR5A ag ctr2
CCOC(=O)c1c(NC(=O)CSc2n[nH]c(-c3ccco3)n2)sc(C)c1C,0,5,0,-24,·,·
Cc1ccccc1NP1(=O)OCCCN1Cc1ccccc1Cl (stereo unspecified),30*,-1,-147,4,1,4
CCNS(=O)(=O)c1ccc(NC(=O)Nc2ccc3c(c2)OCO3)cc1,111*,6,-362,18,73*,0
CN1CCN(Cc2nc3ccccc3c(=O)n2Cc2nc(-c3ccc4ccccc4c3)cs2)CC1,20*!,9.0*,-98,-36,49*,-1
CN(C)C(CNC(=O)c1cc2ccccc2o1)c1ccco1 (stereo unspecified),22*,5,-93,-12,147*,0
O=S(=O)(NCCSc1nnc(-c2ccco2)n1-c1ccccc1)c1ccccc1,19*,2,-78,-14,1,15
CN(C)C(CNC(=O)CCOc1ccccc1)c1ccco1 (stereo unspecified),26*,6,-141,4,24*,3
CN(C)/C=C/C(=O)c1ccc(OCCN(C)c2ccccn2)cc1,20*,2,-91,-8,1,-3
Cc1cccc(NC(=S)NCC(c2ccccc2)N(C)C)c1 (stereo unspecified),348*,2,i,-6,1,2
COc1ccc(/C=C2/SC(=S)N(CCCC(=O)N3CCN(C)CC3)C2=O)cc1,0,-3,2,7,·,·
COc1ccccc1NS(=O)(=O)c1cccc(C(=O)NC2CCN(Cc3ccccc3)CC2)c1,20*,0,-107,-1,-4,-3
CC1=C(C(=O)Nc2ccccc2)C(c2ccc(C)cc2)N=C(Nc2nc3ccccc3o2)N1 (stereo unspecified),40*,3,-219,-41,34*,16
Cc1nc(N2CCN(c3ccccn3)CC2)c2c(C)c(C(=O)N3CCN(c4ccc(F)cc4)CC3)sc2n1,167*,0,i,-1,239*,5
COc1ccc(NS(=O)(=O)c2cccc(C(=O)NCC(c3ccccc3)N(C)C)c2)cc1 (stereo unspecified),3,1,-18,0,·,·
CCN1C(c2ccccc2)=C(c2ccccc2)S/C1=C\C=C1/SC(=S)N(C)C1=O,137*,13,i,-16,13,6
O=C(COC(=O)CC1CCCC1)Nc1cccc(F)c1,323*,-3,i,7,-2,0
CC1CCN(c2ccc(/C=C(\C#N)c3nn(-c4ccccc4)c(N)c3C#N)cc2[N+](=O)[O-])CC1,-5,0,21,-3,·,·
O=C(CSc1ccc(-c2ccccn2)nn1)N1CCCc2ccccc21,-2,-5,11,-7,·,·
